The full ranking holds about 33,000 sequences; the median of “E-score (-0.5 to 0.5)” is about -0.0059, and the highest 2% start at about 0.26. This is one part of a sample in which the highest values are shown more often than they occur.
target: T1, Cin5 (UniProt P40917); assay: PBM E-score (8-mer binding enrichment) (E-score (-0.5 to 0.5)); higher = stronger / more preferred TF binding; details: protein concentration: 100 nM; construct: GST-full length
T1 sequence: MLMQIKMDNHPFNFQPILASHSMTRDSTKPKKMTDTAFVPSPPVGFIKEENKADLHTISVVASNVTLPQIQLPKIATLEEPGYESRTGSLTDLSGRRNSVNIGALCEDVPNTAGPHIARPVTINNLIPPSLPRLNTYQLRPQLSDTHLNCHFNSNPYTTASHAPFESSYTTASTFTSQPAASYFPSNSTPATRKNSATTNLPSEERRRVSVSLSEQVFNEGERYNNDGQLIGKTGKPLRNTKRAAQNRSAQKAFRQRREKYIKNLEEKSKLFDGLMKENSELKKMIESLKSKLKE
Method in brief: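 Yeast transcription factors, full-length or as DNA-binding domains, were expressed with a GST tag using PURExpress in vitro transcription/translation. At about 100-200 nM they were applied to universal all-10-mer Agilent arrays, double-stranded by primer extension on fresh or once-stripped slides. Fluorescent anti-GST detected bound protein, and masliner normalised the scans. E-scores for ungapped eight-base words, pooled with reverse complements, came from the Universal PBM Analysis Suite.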

| Sequence | PBM E-score |
| --- | --- |
| CACGGCCA | -0.145 |
| ACCCTCAT | -0.136 |
| CAGCGGAA | 0.0943 |
| ATACGTAC | -0.0222 |
| AACGCGAG | 0.0992 |
| CGACACCC | -0.0488 |
| AGATTAGA | -0.0761 |
| CTAAGTAA | 0.0623 |
| CAAAAGTC | -0.0102 |
| CCCCGGGA | 0.0124 |
| ACATAACT | 0.197 |
| ACAATACG | 0.05 |
| GAGGGCCC | -0.254 |
| CACCACGG | -0.325 |
| TAACCAAA | 0.175 |
| CTGCTTAA | 0.00628 |
| ATAAAGTG | 0.149 |
| CATATAAG | 0.0464 |
| GCACCTAA | -0.0501 |
| ACGCGCGC | 0.158 |
| GAACAAAC | 0.226 |
| CCCGATAA | -0.0584 |
| GAGCCGGA | -0.178 |
| AACAATAA | 0.257 |
| GCGTATTA | 0.0794 |

| Sequence | PBM E-score |
| --- | --- |
| GCTAATCA | 0.212 |
| GGAACAAA | 0.32 |
| AAGACCAC | -0.205 |
| CTAAGCTA | 0.162 |
| AAAGAGCG | 0.0467 |
| CTTATGTC | 0.219 |
| AAATCCAC | 0.0254 |
| ACCACCCT | -0.163 |
| ATGTGATA | 0.266 |
| CACACACA | 0.0837 |
| ACATGGCT | -0.0786 |
| GCATTCCA | -0.196 |
| AATCATCC | 0.227 |
| ACCTATAT | 0.269 |
| GAATCCTA | 0.0175 |
| GAAGTCCA | -0.133 |
| ATAAATAC | 0.279 |
| AGCTTCCG | -0.0682 |
| CGAGATAA | 0.255 |
| AGCCTAAA | -0.0722 |
| CTGCCCAC | -0.151 |
| CTTACCAC | 0.0364 |
| AGGTATCC | 0.0225 |
| ATTTCTCC | 0.0831 |
| CTCGACGC | 0.0204 |

| Sequence | PBM E-score |
| --- | --- |
| GAGAACAA | 0.269 |
| AGCCGACG | -0.0574 |
| ATATAAAC | 0.255 |
| CCCAGGCC | -0.308 |
| GCTCTTAC | 0.021 |
| GCCTTACA | -0.253 |
| ATAGATAC | 0.224 |
| CTGGGAAG | -0.0869 |
| GGACACCC | -0.226 |
| GAACGTAA | 0.297 |
| CAATGATA | 0.182 |
| GGGACCAC | -0.174 |
| ATTGAGTC | 0.103 |
| GAATAATA | 0.291 |
| CGCTTAGC | -0.0166 |
| CAATACAC | 0.00745 |
| AAATAATG | 0.21 |
| AAGAGTTA | -0.0309 |
| GTAATCCA | 0.281 |
| AATGCGGT | -0.0647 |
| AATATGAA | 0.258 |
| ATTACCAG | 0.18 |
| CTCGTAAG | 0.304 |
| ATTTTACC | 0.237 |
| ACTACTAC | 0.00444 |

| Sequence | PBM E-score |
| --- | --- |
| ATGATGTA | 0.305 |
| CATTGCTC | -0.157 |
| ACTAAGAT | 0.2 |
| CAGGAGCG | -0.0881 |
| ATTACCAA | 0.27 |
| CTTACGAC | 0.103 |
| AAATAATA | 0.313 |
| AGTATGTG | 0.14 |
| CACTGAAA | 0.108 |
| AATTCACG | -0.0153 |
| GCTCCGCA | -0.16 |
| CTATAACC | -0.144 |
| CGGGTAGC | -0.214 |
| GGGTCCAA | -0.0685 |
| AAGATATA | 0.152 |
| AGCTTATA | 0.191 |
| AACTATAC | 0.0815 |
| CTAAGCGA | 0.0261 |
| AGTTCGGC | -0.0604 |
| AATACTGT | 0.258 |
| ATCTATTA | 0.321 |
| ATGATATC | 0.167 |
| ATAAGCAT | 0.118 |
| CTAAATAC | 0.085 |
| CAATCCCG | 0.259 |

| Sequence | PBM E-score |
| --- | --- |
| ACTTTTAC | 0.273 |
| CAAGTGAG | -0.036 |
| AGGTTTAT | 0.251 |
| CAGTTGCA | -0.123 |
| ATGCGCAA | 0.128 |
| CCCACAGC | -0.192 |
| GATTATGC | 0.172 |
| GGGTAATA | 0.122 |
| AATAATAG | 0.198 |
| CGATTACC | 0.143 |
| CTGATCGC | 0.0487 |
| CTACAATA | 0.137 |
| GTGATGTA | 0.172 |
| AACCCAAC | 0.17 |
| AATTACCA | 0.187 |
| ATATATGG | 0.24 |
| GTTAGTTA | 0.225 |
| ATTAATAG | 0.272 |
| TATATTGA | 0.287 |
| ATCGGAAC | 0.267 |
| ATACAATC | 0.162 |
| ATGGAATA | 0.322 |
| AGTACGAG | 0.0932 |
| GGAGGGGA | -0.0844 |
| ATACGAAT | 0.0148 |

| Sequence | PBM E-score |
| --- | --- |
| AATGCGGC | -0.00913 |
| AAAGAAAA | 0.112 |
| GTGCAGGA | -0.0289 |
| CGGGGGTC | -0.417 |
| GTTATTAA | 0.214 |
| CGGAACAA | 0.302 |
| ACATATTA | 0.266 |
| AGCTTACA | 0.351 |
| AAATATGA | 0.245 |
| ATAGACGC | 0.122 |
| CAGAGTAA | -0.0253 |
| AACATACG | 0.171 |
| ATATCGAC | 0.249 |
| GCTTACGA | 0.414 |
| ACAATACT | 0.237 |
| CCCTAAGC | -0.145 |
| GAAAAACA | -0.0228 |
| GGCGGCAA | -0.184 |
| AACGTAAA | 0.21 |
| CTACAAAC | 0.043 |
| AAACATAT | 0.269 |
| ATTTGTAG | 0.136 |
| CTCGAGAA | -0.0673 |
| ATTGGCGG | -0.0494 |
| AAAATGGT | 0.216 |

| Sequence | PBM E-score |
| --- | --- |
| CAATCCCC | 0.0168 |
| TAGATCCA | -0.00386 |
| TCCCAGAA | -0.129 |
| GCCGCGAC | -0.086 |
| CGGGAACG | -0.00694 |
| CCATAAGC | 0.215 |
| CATACTGA | 0.155 |
| AATTATCT | 0.331 |
| ATCCGCGA | 0.015 |
| AACCTCCG | -0.183 |
| ATAATCAG | 0.285 |
| GTAAGCAA | 0.419 |
| ATTAACAA | 0.274 |
| GACGTCAC | 0.00326 |
| AATTAATG | 0.221 |
| ATTGATTA | 0.317 |
| CTTCCAAA | 0.0243 |
| CAGCTCCC | -0.305 |
| AATGGCAG | 0.0479 |
| ACAGTAGG | -0.00703 |
| GCAAAGTA | 0.175 |
| GCCCAATA | 0.0485 |

From the supplement of paper PMC3334620
